Laboratory results published in PubChem BioAssay.
For some of these results: Measured potencies and affinities stand elsewhere. Active and inactive are the calls of the source.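 How the source made its calls, unless noted: active means fluorescence ratio normalized to control raised more than 50% in primary screen plus both repeat runs; inactive means the rest.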

Assays:
[1] = tested on: TRPC4 beta (transient receptor potential cation channel C4), mouse; assay: TRPC4 cation channel opening, retest – cell-based, Fluo4 calcium, HEK293 TRPC4beta/mu-opioid, duplicates, 10 µM, confirmation (AID 2426); details: Fluo4 calcium fluorescence, at 10 µM; active compounds read high
[2] = tested on: transient receptor potential cation channel C4 beta (TRPC4), mouse; assay: TRPC4 cation channel opening, second retest – cell-based, second round, Fluo4, HEK293 TRPC4beta/mu-opioid, 1 µM, confirmation (AID 2461;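 active means primary screen active and over 50% activation in each of two duplicate runs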); details: Fluo4 calcium fluorescence, at 1 µM; active compounds read high
[3] = tested on: TRPC4 (transient receptor potential cation channel C4 beta), mouse; assay: potentiation of DAMGO EC20 TRPC4 response – cell-based, second round, Fluo-4, HEK293 TRPC4beta/mu-opioid, 1 µM, confirmation (AID 2554;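 active means primary screen hit whose fluorescence ratio, in both repeats, exceeds the weak agonist control mean by 3 SD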); details: DAMGO EC20, Fluo-4 calcium flux, at 1 µM; active compounds read high
[4] = tested on: TRPC4 beta (transient receptor potential cation channel C4), mouse; assay: potentiation of DAMGO EC20 TRPC4 response – cell-based, Fluo-4, HEK293 TRPC4beta/mu-opioid, confirmation (AID 2555;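 active means primary screen hit whose calcium fluorescence ratio, in both repeats, exceeds the weak agonist control mean by 3 SD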); details: DAMGO EC20, Fluo-4 calcium flux, at 10 µM; active compounds read high
[5] = target: Short transient receptor potential channel 4 (Mus musculus) (UniProt Q9QUQ5); assay: blockers of DAMGO-evoked TRPC4 calcium flux – cell-based, Fluo4, HEK293 TRPC4beta/mu-opioid, confirmation (AID 2636;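 active means calcium signal cut by more than 3 SD below the full-agonist control yet still positive, in both repeats and the earlier primary screen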); details: at 10 µM; active compounds read high
Short transient receptor potential channel 4 (Mus musculus), sequence (Q9QUQ5 whole entry, looked up): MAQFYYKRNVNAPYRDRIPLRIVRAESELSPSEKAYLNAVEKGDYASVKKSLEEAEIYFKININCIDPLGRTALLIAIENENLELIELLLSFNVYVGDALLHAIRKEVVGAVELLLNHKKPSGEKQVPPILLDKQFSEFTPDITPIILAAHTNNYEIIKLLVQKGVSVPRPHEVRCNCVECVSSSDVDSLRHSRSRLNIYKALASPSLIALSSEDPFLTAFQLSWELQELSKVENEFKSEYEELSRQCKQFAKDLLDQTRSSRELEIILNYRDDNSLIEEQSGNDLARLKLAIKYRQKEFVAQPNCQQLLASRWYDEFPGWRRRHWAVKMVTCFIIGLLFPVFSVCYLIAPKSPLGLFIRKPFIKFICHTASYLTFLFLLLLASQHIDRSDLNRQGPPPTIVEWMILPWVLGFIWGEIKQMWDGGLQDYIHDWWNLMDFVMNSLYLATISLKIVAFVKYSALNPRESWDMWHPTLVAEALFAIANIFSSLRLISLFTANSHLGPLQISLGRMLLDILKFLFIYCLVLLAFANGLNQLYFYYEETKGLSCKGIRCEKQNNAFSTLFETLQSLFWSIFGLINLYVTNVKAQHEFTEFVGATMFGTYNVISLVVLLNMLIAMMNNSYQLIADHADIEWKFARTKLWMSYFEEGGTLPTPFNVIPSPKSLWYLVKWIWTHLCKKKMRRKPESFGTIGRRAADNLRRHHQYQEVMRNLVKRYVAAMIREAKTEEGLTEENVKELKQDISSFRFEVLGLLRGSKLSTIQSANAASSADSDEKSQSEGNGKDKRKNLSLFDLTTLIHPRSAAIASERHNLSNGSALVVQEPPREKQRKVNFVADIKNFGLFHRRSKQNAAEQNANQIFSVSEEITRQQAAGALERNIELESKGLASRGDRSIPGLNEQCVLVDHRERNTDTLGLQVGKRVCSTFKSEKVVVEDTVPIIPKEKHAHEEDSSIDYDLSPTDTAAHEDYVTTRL

[6] = target: Short transient receptor potential channel 4 (Mus musculus) (UniProt Q9QUQ5); assay: blockers of DAMGO-evoked TRPC4 calcium flux – cell-based, second round, Fluo4, HEK293 TRPC4beta/mu-opioid, 1 µM, confirmation (AID 2637;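 active means calcium signal ratio cut to more than 3 SD under the fully stimulated control mean yet still positive, in both repeats and the primary screen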;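 on inhibition: percent of integrated ratio relative to wells lacking test compound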); details: at 1 µM; active compounds read high
[7] = target: Short transient receptor potential channel 4 (Mus musculus) (UniProt Q9QUQ5); assay: calcium entry via TRPC4 opening agents – cell-based, HEK293 TRPC4/mu-opioid, Fluo-4 calcium, dose response (AID 434937;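 active means primary screen activator hit with a dose response curve and TRPC4 channel activation at any tested dose; inactive means no activation, no dose response, or not a primary hit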)
[8] = target: Short transient receptor potential channel 4 (Mus musculus) (UniProt Q9QUQ5); assay: potentiation of DAMGO-evoked TRPC4 calcium signal – cell-based, HEK293 TRPC4/mu-opioid, Fluo-4 calcium, EC20 DAMGO, dose response (AID 434941;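 active means earlier screen potentiator hit that boosts the TRPC4 ion channel at some dose, with a dose response; inactive means no potentiation, no dose response, or not a prior hit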;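 further: calcium entry triggered by an EC20 dose of DAMGO at the co-expressed mu-opioid receptor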)
[9] = target: Short transient receptor potential channel 6 (Mus musculus) (UniProt Q61143); assay: TRPC6 blockade by TRPC4 inhibitor hits – cell-based, HEK293, membrane potential dye, duplicate, selectivity assay for TRPC4 inhibitor project, confirmation (AID 434948;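 active means active in primary screen and both duplicates, each dropping signal beyond three positive-control SD with fluorescence still positive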); details: HEK293 TRPC6, membrane potential dye fluorescence, at 10 µM, stimulated with maximal-effect acetylcholine; active compounds read high
Short transient receptor potential channel 6 (Mus musculus), sequence (Q61143 whole entry, looked up): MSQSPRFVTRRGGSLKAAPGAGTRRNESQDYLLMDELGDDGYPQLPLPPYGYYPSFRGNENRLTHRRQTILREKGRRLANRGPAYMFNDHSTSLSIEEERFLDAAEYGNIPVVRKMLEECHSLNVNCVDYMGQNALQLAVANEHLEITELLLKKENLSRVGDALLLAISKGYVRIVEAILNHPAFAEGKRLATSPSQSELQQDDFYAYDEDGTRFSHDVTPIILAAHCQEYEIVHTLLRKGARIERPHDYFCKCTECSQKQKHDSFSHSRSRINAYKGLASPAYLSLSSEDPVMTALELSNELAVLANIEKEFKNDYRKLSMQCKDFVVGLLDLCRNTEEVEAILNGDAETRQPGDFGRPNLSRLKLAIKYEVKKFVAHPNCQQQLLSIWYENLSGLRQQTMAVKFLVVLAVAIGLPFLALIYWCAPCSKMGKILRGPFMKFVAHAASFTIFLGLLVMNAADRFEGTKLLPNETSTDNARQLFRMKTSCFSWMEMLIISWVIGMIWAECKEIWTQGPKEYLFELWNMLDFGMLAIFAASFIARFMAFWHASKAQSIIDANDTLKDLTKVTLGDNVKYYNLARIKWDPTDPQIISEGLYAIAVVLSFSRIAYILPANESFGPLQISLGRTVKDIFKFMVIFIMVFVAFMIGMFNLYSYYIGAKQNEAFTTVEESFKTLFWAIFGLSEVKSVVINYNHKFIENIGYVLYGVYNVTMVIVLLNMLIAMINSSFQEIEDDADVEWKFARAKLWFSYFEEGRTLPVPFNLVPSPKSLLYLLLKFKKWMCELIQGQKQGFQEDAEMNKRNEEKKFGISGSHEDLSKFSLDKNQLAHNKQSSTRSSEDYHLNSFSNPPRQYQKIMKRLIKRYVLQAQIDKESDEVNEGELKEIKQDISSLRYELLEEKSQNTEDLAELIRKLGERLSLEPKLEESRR

[10] = target: Short transient receptor potential channel 6 (Mus musculus) (UniProt Q61143); assay: TRPC6 opening by TRPC4 activator hits – cell-based, HEK293, membrane potential dye, duplicate, selectivity assay for TRPC4 activator project, confirmation (AID 434950;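 active means membrane potential signal rise above negative control mean plus 3 SD in both duplicates, also active in the earlier TRPC4 screen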); details: HEK293 TRPC6, membrane potential fluorescence, at 10 µM; activation: active compounds read high; outcome: activation
[11] = target: Short transient receptor potential channel 6 (Mus musculus) (UniProt Q61143); assay: positive modulators of mouse TRPC6 channel – HEK293 cells, membrane potential dye, duplicate, selectivity assay for TRPC4 potentiator project, confirmation (AID 434952;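 active means compound raising the membrane signal above positive-control mean plus 3 SD in both repeats, and a primary screen hit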); details: HEK293 TRPC6, membrane potential dye fluorescence, at 10 µM, maximal acetylcholine added after compound; active compounds read high
[12] = target: Short transient receptor potential channel 4 (Mus musculus) (UniProt Q9QUQ5); assay: calcium flux activators in TRPC4/5HT1a cells, counter-screen for TRPC4 activator project, cell-based, second counter screen, HEK293 TRPC4/5HT1a, Fluo-4 (AID 434977;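 active means calcium signal rise above buffer-control mean plus 5 SD in both duplicates, and also a hit in the primary screen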); details: Fluo-4 calcium flux, at 10 µM; active compounds read high
[13] = serotonin-gated TRPC4 signal block – cell-based, second counter screen, HEK293 TRPC4/5HT1a, Fluo-4, counter-screen for TRPC4 inhibitor project, confirmation (AID 434978;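 active means primary screen active whose calcium signal fell more than 3 SD beyond the full-serotonin control mean in both duplicate plates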;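 on outcome: serotonin given first at submaximal then at maximal dose after compound preincubation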); details: Fluo-4 calcium flux, at 10 µM, serotonin added to trigger calcium flux; active compounds read high
[14] = tested on: TRPC4 (mouse), co-expressed with 5HT1a in HEK293; assay: enhancement of serotonin-evoked TRPC4 response – cell-based, second counter screen, HEK293 TRPC4/5HT1a, Fluo-4, counter-screen for TRPC4 potentiator project, confirmation (AID 434979;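 active means signal rise over 3 SD above mean of control wells given weak agonist, in both repeats and first screen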); details: Fluo-4 calcium flux, at 10 µM, serotonin added at its EC20 dose; active compounds read high
[15] = nonspecific calcium rise without TRPC4 – cell-based, HEK293 mu-opioid receptor line, counter-screen for TRPC4 activator project, confirmation (AID 449723;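 active means hit in primary screen, with calcium signal over 5 SD above buffer well mean in both duplicates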;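 further: counter screen cells carry the mu-opioid receptor alone and lack TRPC4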); details: HEK293 mu-opioid cells, Fluo-4 calcium fluorescence, at 10 µM; active compounds read high
[16] = nonspecific potentiation of DAMGO calcium response – cell-based, HEK293 mu-opioid receptor line, counter-screen for TRPC4 allosteric potentiator project, confirmation (AID 449724;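 active means calcium signal rise more than 3 SD above the low-dose agonist control mean, in both duplicate plates and the primary screen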); details: HEK293 mu-opioid receptor cells, Fluo-4 calcium flux, at 10 µM, compound added before EC20 DAMGO stimulus; active compounds read high

Measured: inhibition

COCCNc1c2c(nc3ccccc13)CCC2
active: [5] 100% | [6] 57% | [9] 37.5% | [13] 11.8%
inactive: all other assays above

Cn1c(-c2ccccc2)cnc1NCc1ccc(F)cc1
active: [5] 81% | [6] 53% | [13] 25.1%
inactive: all other assays above

Cc1ccc(-c2c[n+](Cc3cccc(Cl)c3)c3n2CCC3)cc1
active: [5] 93% | [6] 76% | [13] 14.8%
inactive: all other assays above

C=CCOc1ccc(Br)cc1CNC(C)(C)CO
active: [5] 94% | [6] 39% | [13] 24.1%
inactive: all other assays above

OCC1(CCc2ccccc2)CCN(Cc2cc(Cl)ccc2O)CC1
active: [5] 79%
inactive: all other assays above

CC(C)C(=O)Nc1ccc(C(=O)Nc2nnc(C(C)(C)C)s2)cc1
active: [5] 57% | [13] 35.1%
inactive: all other assays above

CCCCn1c(NCCO)nc2ccccc21
active: [5] 92% | [6] 66% | [13] 29.5%
inactive: all other assays above

CCCc1noc2c1/C(=N\O)CC(CC(C)SCC)C2 (stereo unspecified)
active: [5] 92% | [13] 14.8%
inactive: all other assays above

Cc1nn(-c2nc3ccccc3n2Cc2ccccc2)c2c1C(=O)CC(C)(C)C2
active: [5] 72% | [13] 13.5%
inactive: all other assays above

Cc1cc(C)nc(/N=C(\N)N(Cc2ccccc2)Cc2ccccc2)n1
active: [5] 97% | [9] 30.5% | [13] 41.7%
inactive: all other assays above

COC(=O)c1cccc2c1-c1ccccc1/C2=N/O
active: [5] 81% | [6] 43% | [13] 27.9%
inactive: all other assays above

O=[N+]([O-])c1cccc(-c2nnc(C3CC3)o2)c1
active: [5] 68% | [6] 38%
inactive: all other assays above

Cc1ccc(O)c(Sc2cc(C)ccc2O)c1
active: [5] 97% | [9] 44.5% | [13] 13.7%
inactive: all other assays above

NC(=NC1CCCCC1)c1ccc(Cl)cc1
active: [5] 97% | [6] 66% | [13] 22.8%
inactive: all other assays above

CCOc1ccccc1N(CC)C(=O)c1nn(C)c2c1CSc1ccccc1-2
active: [5] 95% | [6] 40% | [13] 18.7%
inactive: all other assays above

CC(=O)c1ccc2c(c1)N(C)c1ccccc1S2
active: [5] 84% | [13] 36.8%
inactive: all other assays above

CCOC(=O)C1CCN(C2CCN(C(=O)c3oc4c(C)c(C)ccc4c3C)CC2)CC1
active: [5] 95%
inactive: all other assays above

CCOC(=O)C1(Cc2ccccc2)CCN(Cc2ccc(C)s2)CC1
active: [5] 88% | [13] 13.9%
inactive: all other assays above

Cc1ccccc1OCCn1c(C)nc2ccccc21
active: [5] 36% | [6] 57% | [13] 13.3%
inactive: all other assays above

O=C(Cc1cccc2ccccc12)Nc1ccc(Br)cc1C(=O)O
active: [5] 89% | [13] 28.9%
inactive: all other assays above

O=C(O)c1ccc(CSc2nc(-c3ccc(Cl)cc3)cc(C(F)(F)F)n2)cc1
active: [5] 77% | [13] 19.2%
inactive: all other assays above

CCOC(=O)c1c(NC(=O)C2CCCCC2C(=O)O)sc2c1CCCCC2 (stereo unspecified)
active: [5] 80% | [13] 42.6%
inactive: all other assays above

Cn1c(-c2ccc(F)cc2)cnc1NCc1ccc(F)cc1F
active: [5] 88% | [6] 46% | [13] 29.9%
inactive: all other assays above

Cc1ccc(-c2csc(N(CCCN(C)C)C(=O)c3ccco3)n2)cc1
active: [6] 52% | [9] 37.5%
inactive: all other assays above

N#Cc1c(N)sc2c1CCCCCC2
active: [5] 94% | [6] 44% | [13] 32.3%
inactive: all other assays above

CCOC(=O)CSc1nc2c(sc(=S)n2-c2ccccc2OC)c(=O)n1-c1ccccc1OC
active: [5] 71% | [6] 38% | [13] 31.3%
inactive: all other assays above

C=C(C)Cn1c(SCC)nc2ccccc2c1=O
active: [5] 96% | [13] 21.3%
inactive: all other assays above

CCOc1ccc2[nH]c3c(N4CCN(c5ccccn5)CC4)ncnc3c2c1
active: [5] 83%
inactive: all other assays above

CCCCC[n+]1cccc2c3ccccc3ccc21
active: [5] 93% | [9] 29% | [13] 28.4%
inactive: all other assays above

COc1cc(CNCCc2ccc(F)cc2)ccc1OCc1ccc(Cl)nc1
active: [5] 84% | [9] 40.5%
inactive: all other assays above

Cc1c(CCOC(=O)c2ccc([N+](=O)[O-])cc2)sc[n+]1CC(=O)c1ccccc1
active: [5] 92% | [13] 42.9%
inactive: all other assays above
